Reference: PubChem BioAssay (NCI)
The panel holds about 79,000 compounds, 15% with a hit somewhere; the sample as a whole holds those more often. Rule as the data show it: active = growth inhibition above about 70%; inactive = the rest.

Assays:
[1] = NCI Yeast Anticancer Drug Screen. Data for the rad50 strain (AID 155);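 also: 0% = growth of vehicle-only cultures of the same strain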; conditions: S. cerevisiae rad50 strain growth inhibition; at 50.0 µM; stronger effect = higher value
Procedure, shortened: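 Compounds were tested on a yeast strain with an engineered DNA damage repair alteration; the reported value is growth inhibition normalised to vehicle treatment.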

[2] = NCI Yeast Anticancer Drug Screen. Data for the mec2-1 strain (AID 157); conditions: S. cerevisiae mec2-1 strain, at 50.0 µM, stronger effect = higher value
Procedure, shortened: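 Strain: mec2-1 (DNA repair/cell cycle alteration). Compound exposure, then growth measured; inhibition expressed relative to vehicle.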

[3] = NCI Yeast Anticancer Drug Screen. Data for the sgs1 mgt1 strain (AID 161);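 also: 0% = growth of cultures given vehicle only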; conditions: S. cerevisiae sgs1 mgt1 strain, at 50.0 µM, stronger effect = higher value
Procedure, shortened: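 Read-out: growth inhibition vs vehicle controls. Cells: mutant yeast strain deficient in DNA damage repair.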

[4] = NCI Yeast Anticancer Drug Screen. Data for the cln2 rad14 strain (AID 165);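 also: 0% = growth equal to vehicle treated cultures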; conditions: S. cerevisiae cln2 rad14 strain, at 50.0 µM, stronger effect = higher value
Procedure, shortened: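 Compounds are applied to the cln2 rad14 yeast strain, and growth is then compared with that of vehicle-treated cultures to give inhibition.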

[5] = NCI Yeast Anticancer Drug Screen. Data for the bub3 strain (AID 167); conditions: S. cerevisiae bub3 mutant strain, at 50.0 µM, stronger effect = higher value
Procedure, shortened: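 Growth of a checkpoint-deficient yeast mutant is measured after compound exposure. Values represent inhibition relative to vehicle.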

[6] = NCI Yeast Anticancer Drug Screen. Data for the mlh1 rad18 strain (AID 175); conditions: S. cerevisiae mlh1 rad18 strain growth inhibition; at 50.0 µM; stronger effect = higher value
Procedure, shortened: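 Read-out is yeast growth inhibition, calculated against vehicle-only controls. The compound was applied to a strain engineered with DNA damage repair alterations.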

Measured: growth inhibition

O=C/C=C/c1ccc2c(c1)OC(CO)C(c1ccc(O)c(O)c1)O2 (stereo unspecified)
inactive: [1] 9.15% | [2] 2.2% | [3] 6.7% | [4] 8.15% | [5] 9.7% | [6] 3.2%

Cc1cc(=O)[nH]n1-c1ccc([N+](=O)[O-])cc1
inactive: [1] 6.15% | [2] -2.4% | [3] 5.3% | [4] -9.8% | [5] -1.7% | [6] 14.8%

O=Cc1cc2c(cc1-c1cc3c(cc1C=O)OCO3)OCO2
inactive: [1] -3.4% | [2] 8.25% | [3] 6.6% | [4] 9.85% | [5] 13.1% | [6] 0.75%

N#Cc1ccccc1C(Cl)(Cl)c1cnccn1
inactive: [1] 9.9% | [2] -6.85% | [3] -10.7% | [4] 29.9% | [5] -0.4% | [6] 20.1%

NC(=O)c1csc(C2O[C@@H](COP(=O)(O)OP(=O)(O)OC[C@H]3OC(n4cnc5c(N)ncnc54)[C@H](O)[C@@H]3O)[C@H](O)[C@@H]2O)n1 (stereo partly specified)
inactive: [1] 28.8% | [2] -0.75% | [3] -0.55% | [4] -37.5% | [5] 2.75% | [6] 10.9%

COc1ccc(/C=C/c2c([N+](=O)[O-])c(=O)n(C)c(=O)n2C)cc1
inactive: [1] -14.7% | [2] 0.95% | [3] -3.1% | [4] 16.1% | [5] 2.65% | [6] -10.2%

COc1ccc(-c2cc(C(=O)Nc3cccc(C(F)(F)F)c3)[nH]c(=S)n2)cc1
inactive: [1] -26.2% | [2] -7.95% | [3] -42% | [4] 19.3% | [5] -14.1% | [6] -20.9%

O=c1c2cnc3c4cccnc4ccc3c2[nH]n1-c1ccccc1
inactive: [1] -22.6% | [2] 8.15% | [3] 14.2% | [4] -15.4% | [5] -9.85% | [6] -2.8%

O=P(c1ccccc1)(c1ccccc1)c1ccccc1OCc1cccc(COc2ccccc2P(=O)(c2ccccc2)c2ccccc2)n1
inactive: [1] -7.05% | [2] -7.5% | [3] -11.7% | [4] -21.9% | [5] -2.6% | [6] 31.1%

O=C1CS(=O)(=O)C2(CCCCC2)C(=O)N1
inactive: [1] -15.1% | [2] -5.65% | [3] -12.2% | [4] -42.1% | [5] -3.2% | [6] -27.6%

COc1ccc(SC2=CC(=O)c3ccccc3C2=O)cc1
inactive: [1] 41% | [2] 11.2% | [3] 34.2% | [4] -16.4% | [5] -11.6% | [6] 30.6%

N#Cc1ccc(/C=C2\Cc3ccccc3C2=O)cc1
inactive: [1] -30.6% | [2] -29.7% | [3] -35% | [4] 9.5% | [5] -18.8% | [6] 3.5%

O=C(c1ccc(Cl)cc1Cl)C(CS(=O)(=O)O)CS(=O)(=O)O
inactive: [1] -20.9% | [2] -27.2% | [3] -5.8% | [4] -49.4% | [5] -5.6% | [6] -1.1%

O=C(NN1C(=O)C(Cl)C1c1ccc([N+](=O)[O-])cc1)c1ccccc1O (stereo unspecified)
inactive: [1] -16.2% | [2] -19.2% | [3] -35.7% | [4] -6.45% | [5] -26% | [6] -20.1%

C=C1C(OC(=O)/C=C/c2ccccc2)CC(OC(C)=O)C2(C)C1CC1CC(OC(C)=O)C(C)=C(C(OC(C)=O)C2OC(C)=O)C1(C)C (stereo unspecified)
inactive: [1] 38.5% | [2] 6.35% | [3] 14.1% | [4] 21.4% | [5] 25.4% | [6] 24.5%

Cc1[nH]n(C2=NCCN2)c(=O)c1Cc1ccccc1
inactive: [1] 4.6% | [2] -6.95% | [3] -24.2% | [4] -26.3% | [5] -10.6% | [6] -61.6%

CCOC(=O)c1nc2c(Cl)c3ncccc3cc2[nH]c1=O
inactive: [1] 20.6% | [2] 11.1% | [3] 20.8% | [4] -9.7% | [5] 16.1% | [6] 20.4%

CCOC(=O)C(=O)C(=O)NN(C)C1=NCCN1
inactive: [1] -11.4% | [2] -2.05% | [3] 7.45% | [4] -13.6% | [5] 6.55% | [6] 2%

CC(C)C(=O)OCc1ccc(Cl)cc1
inactive: [1] 29.8% | [2] 38.3% | [3] 21.8% | [4] 12.1% | [5] 26.8% | [6] 17.4%

CC(=O)OC1CCC2(C)C(C1)CC(OC(C)=O)C1C2CC(OC(C)=O)C2(C)C(C(C)CC=C(c3ccccc3)c3ccccc3)CCC12 (stereo unspecified)
inactive: [1] 0.1% | [2] 11.6% | [3] -4.1% | [4] -13.7% | [5] -39.9% | [6] 8.45%

CCOC(OCC)C(=O)NNC(C)C
inactive: [1] 15.4% | [2] -7.85% | [3] -2.15% | [4] -39.9% | [5] 10% | [6] -13.9%
